Measured values as given in PubChem BioAssay (NCI).
Compounds without any hit were thinned out: in the full panel of roughly 79,000, 15% have a hit. The source made the active and inactive calls. Rule as the data show it: active = growth inhibition above about 70%; inactive = the rest.

Assays:
[1] = NCI Yeast Anticancer Drug Screen. Data for the rad52 strain (AID 147);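 also: 0% = growth of vehicle-treated control cultures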; settings: S. cerevisiae rad52 mutant growth inhibition, active compounds read high
Procedure, shortened: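 Compounds are applied to a genetically defined yeast strain lacking normal DNA damage repair, and inhibition of growth is expressed relative to cultures given vehicle only.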

[2] = NCI Yeast Anticancer Drug Screen. Data for the wt1 strain (AID 149);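 also: 0% = growth of vehicle-treated wt1 cultures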; settings: S. cerevisiae wt1 strain (SPY 50644) growth inhibition, active compounds read high
Procedure, shortened: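 Vehicle-normalised growth inhibition; strain wt1; compound exposure.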

[3] = NCI Yeast Anticancer Drug Screen. Data for the rad50EPP+ strain (AID 151);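 also: 0% = growth of vehicle-treated control cultures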; settings: S. cerevisiae rad50 mutant strain, active compounds read high
Procedure, shortened: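 Compounds were applied to the rad50EPP+ yeast strain, which bears a defined DNA repair alteration, and growth inhibition was determined relative to vehicle-treated cultures.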

[4] = NCI Yeast Anticancer Drug Screen. Data for the mgt1 strain (AID 153); settings: S. cerevisiae mgt1 mutant growth inhibition, active compounds read high
Procedure, shortened: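 Strain: mgt1 yeast, one of a set carrying defined DNA damage repair or cell cycle control alterations. Compound-treated growth compared with vehicle.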

[5] = NCI Yeast Anticancer Drug Screen. Data for the rad50 strain (AID 155);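 also: 0% = growth of vehicle-only cultures of the same strain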; settings: S. cerevisiae rad50 strain growth inhibition, active compounds read high
Procedure, shortened: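 A DNA repair-deficient yeast mutant serves as the test organism; compound-induced growth inhibition is calculated against vehicle-treated cells.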

[6] = NCI Yeast Anticancer Drug Screen. Data for the mec2-1 strain (AID 157); settings: S. cerevisiae mec2-1 strain, active compounds read high
Procedure, shortened: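 Strain: mec2-1 (DNA repair/cell cycle alteration). Compound exposure, then growth measured; inhibition expressed relative to vehicle.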

[7] = NCI Yeast Anticancer Drug Screen. Data for the rad14 strain (AID 159);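 also: 0% = growth of vehicle-treated control cultures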; settings: S. cerevisiae rad14 strain growth inhibition, active compounds read high
Procedure, shortened: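 Vehicle-treated cultures served as the baseline for growth inhibition of a DNA repair-mutant yeast strain exposed to each compound.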

[8] = NCI Yeast Anticancer Drug Screen. Data for the sgs1 mgt1 strain (AID 161);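 also: 0% = growth of cultures given vehicle only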; settings: S. cerevisiae sgs1 mgt1 strain, active compounds read high
Procedure, shortened: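 Read-out: growth inhibition vs vehicle controls. Cells: mutant yeast strain deficient in DNA damage repair.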

[9] = NCI Yeast Anticancer Drug Screen. Data for the CLN2oe strain (AID 163);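 also: 0% = growth of vehicle-only control cultures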; settings: S. cerevisiae CLN2oe strain, active compounds read high
Procedure, shortened: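 Growth of a genetically modified yeast strain is measured after compound exposure and compared with cultures given vehicle alone.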

[10] = NCI Yeast Anticancer Drug Screen. Data for the cln2 rad14 strain (AID 165);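 also: 0% = growth equal to vehicle treated cultures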; settings: S. cerevisiae cln2 rad14 strain, active compounds read high
Procedure, shortened: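 Compounds are applied to the cln2 rad14 yeast strain, and growth is then compared with that of vehicle-treated cultures to give inhibition.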

[11] = NCI Yeast Anticancer Drug Screen. Data for the bub3 strain (AID 167); settings: S. cerevisiae bub3 mutant strain, active compounds read high
Procedure, shortened: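 Inhibition values come from growth of compound-treated mutant yeast normalised to vehicle-treated controls.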

[12] = NCI Yeast Anticancer Drug Screen. Data for the wt2 strain (AID 169);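 also: 0% = growth of vehicle-treated yeast cultures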; settings: S. cerevisiae wt2 strain growth inhibition, active compounds read high
Procedure, shortened: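 This strain belongs to a panel of yeast strains with defined genetic alterations in DNA damage repair or cell cycle control. Compounds are applied, and growth inhibition is measured against vehicle-treated cultures.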

[13] = NCI Yeast Anticancer Drug Screen. Data for the mlh1 strain (AID 171);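 also: 0% = growth of vehicle-treated control cultures of the same strain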; settings: S. cerevisiae mlh1 strain growth inhibition, active compounds read high
Procedure, shortened: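 Growth of the mutant yeast strain after compound exposure, expressed as inhibition relative to vehicle-only controls.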

[14] = NCI Yeast Anticancer Drug Screen. Data for the sgs1 strain (AID 173);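 also: 0% = growth of vehicle-only control cultures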; settings: S. cerevisiae sgs1 mutant, active compounds read high
Procedure, shortened: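 Growth of a yeast strain bearing a defined genetic alteration is measured after compound treatment. Inhibition is expressed relative to vehicle-only controls.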

[15] = NCI Yeast Anticancer Drug Screen. Data for the mlh1 rad18 strain (AID 175); settings: S. cerevisiae mlh1 rad18 strain growth inhibition, active compounds read high
Procedure, shortened: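 Read-out is yeast growth inhibition, calculated against vehicle-only controls. The compound was applied to a strain engineered with DNA damage repair alterations.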

[16] = NCI Yeast Anticancer Drug Screen. Data for the rad18 strain (AID 177); settings: S. cerevisiae rad18 mutant growth inhibition, active compounds read high
Procedure, shortened: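 Growth of the mutant yeast strain after compound exposure, normalised to vehicle-only cultures.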

[17] = at 5.0 µM (retest, dose inferred, filed as 0.5)
[18] = at 50.0 µM (retest, dose inferred, filed as 5.0)

Measured: growth inhibition

CC1=C(SCCO)C(=O)c2ccccc2C1=O
inactive: [1]; at 1.2 µM -4% | [1]; at 3.7 µM 1% | [1]; at 11.0 µM 13% | [1]; at 33.0 µM 68% | [1]; at 100.0 µM 67% | [2]; at 1.2 µM -4% | [2]; at 3.7 µM -4% | [2]; at 11.0 µM -2% | [2]; at 33.0 µM 4% | [2]; at 100.0 µM 4% | [3]; at 1.2 µM -7% | [3]; at 3.7 µM 5% | [3]; at 11.0 µM 35% | [4]; at 1.2 µM -3% | [4]; at 3.7 µM -3% | [4]; at 11.0 µM 23% | [4]; at 33.0 µM -10% | [4]; at 100.0 µM 6% | [5]; at 1.2 µM -3% | [5]; at 3.7 µM 0% | [5]; [17] 1% | [5]; at 11.0 µM -8% | [5]; at 33.0 µM 37% | [5]; at 100.0 µM 42% | [6]; at 1.2 µM -1% | [6]; at 3.7 µM -1% | [6]; [17] -22% | [6]; at 11.0 µM 0% | [6]; at 33.0 µM 13% | [6]; at 100.0 µM 11% | [7]; at 1.2 µM 2% | [7]; at 3.7 µM 3% | [7]; at 11.0 µM 8% | [7]; at 33.0 µM 17% | [7]; at 100.0 µM 20% | [8]; [17] -37% | [9]; at 1.2 µM 0% | [9]; at 3.7 µM -5% | [9]; at 11.0 µM -2% | [9]; at 33.0 µM 12% | [9]; at 100.0 µM 14% | [10]; [17] -16% | [10]; [18] 27% | [10]; at 50.0 µM 67.2% | [11]; at 1.2 µM -4% | [11]; at 3.7 µM -1% | [11]; [17] -19% | [11]; at 11.0 µM 5% | [11]; at 33.0 µM 29% | [11]; at 100.0 µM 29% | [12]; at 1.2 µM -2% | [12]; at 3.7 µM 0% | [12]; at 11.0 µM 3% | [12]; at 33.0 µM 18% | [12]; at 100.0 µM 17% | [13]; at 1.2 µM 0% | [13]; at 3.7 µM -2% | [13]; at 11.0 µM 7% | [13]; at 33.0 µM 8% | [13]; at 100.0 µM 5% | [14]; at 1.2 µM -2% | [14]; at 3.7 µM -2% | [14]; at 11.0 µM 7% | [14]; at 33.0 µM 40% | [14]; at 100.0 µM 35% | [15]; [17] -29% | [15]; [18] 62% | [16]; at 1.2 µM -12% | [16]; at 3.7 µM -10% | [16]; at 11.0 µM -3% | [16]; at 33.0 µM 33% | [16]; at 100.0 µM 51%
active: [3]; at 33.0 µM 75% | [3]; at 100.0 µM 71% | [5]; [18] 99% | [5]; at 50.0 µM 84.2% | [6]; [18] 80% | [6]; at 50.0 µM 73.3% | [8]; [18] 72% | [8]; at 50.0 µM 81.5% | [11]; [18] 77% | [11]; at 50.0 µM 81.2% | [15]; at 50.0 µM 81.1%
